Laboratory results reported in the supplement of paper PMC13380429.

Legend:
[1] = system: Vero E6 infected with SARS-CoV-2; experiment: morphology score (similarity to uninfected cells); higher = more like uninfected cells; conditions: 24 h
[2] = system: Vero E6 infected with SARS-CoV-2; experiment: SARS-CoV-2 infection rate relative to infected DMSO; higher = more infection, active = 60 or less; conditions: 24 h

Compound	morphology score [1]	SARS-CoV-2 infection rate [2]
CCNC(=O)[C@@H]1CCCN1C(=O)[C@H](CCCNC(=N)N)NC(=O)[C@H](CC(C)C)NC(=O)[C@@H](C)NC(=O)[C@H](Cc1ccc(O)cc1)NC(=O)[C@H](CO)NC(=O)[C@H](Cc1c[nH]c2ccccc12)NC(=O)[C@H](Cc1cnc[nH]1)NC(=O)[C@@H]1CCC(=O)N1 [alarelin] (10 µM)	-0.246	114% (inactive)
COc1cc2c(Oc3ccc4[nH]c(C)cc4c3F)ccnc2cc1OCC1(N)CC1 [anlotinib] (10 µM)	-0.207	100% (inactive)
CCN1CCN(C(=O)Cc2ccc(Nc3ncc(F)c(Nc4ccc(C(=O)Nc5ccccc5Cl)cc4)n3)cc2)CC1 [aurora-a-inhibitor-i] (10 µM)	-0.072	86% (inactive)
COc1cc(OC)c(OC)cc1C=O [asaraldehyde] (10 µM)	-0.0171	110% (inactive)
CC=CC1=C(C(=O)O)N2C(=O)[C@@H](NC(=O)[C@H](N)c3ccc(O)cc3)[C@H]2SC1 (mixture of isomers) [cefprozil] (10 µM)	0.273	99% (inactive)
CN(C)CC[C@@]1(c2ccc(Cl)cc2)Cc2ccccc2C(=O)O1 (racemic) (10 µM)	-0.1	106% (inactive)
CCOC(N)=O [urethane] (10 µM)	-0.0716	106% (inactive)
CC[N+](C)(CC)CCOC(=O)C(O)(c1ccccc1)C1CCCCC1 (stereo not drawn) [oxyphenonium] (10 µM)	0.00163	102% (inactive)
O=C1NC(=O)/C(=C/c2ccc3nccc(-c4ccncc4)c3c2)S1 (0.833333 µM)	0.151	108% (inactive)
